Compounds without any hit were thinned out: in the full panel of roughly 79,000, 15% have a hit. Cut-off read from the data, not from the text of the source: active = growth inhibition above about 70%; inactive = the rest.
Tests used:
[1] = NCI Yeast Anticancer Drug Screen. Data for the rad50 strain (AID 155);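 note: 0% = growth of vehicle-only cultures of the same strain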; settings: S. cerevisiae rad50 strain growth inhibition; at 50.0 µM; hits give high values
How it was run: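 Readout: growth inhibition relative to vehicle-treated cultures. Compound exposure was carried out in a genetically defined yeast strain deficient in DNA damage repair.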

[2] = NCI Yeast Anticancer Drug Screen. Data for the mec2-1 strain (AID 157); settings: S. cerevisiae mec2-1 strain, at 50.0 µM, hits give high values
How it was run: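 Using mec2-1 yeast: add compound, measure growth, express inhibition versus vehicle-treated cultures.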

[3] = NCI Yeast Anticancer Drug Screen. Data for the cln2 rad14 strain (AID 165);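 note: 0% = growth equal to vehicle treated cultures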; settings: S. cerevisiae cln2 rad14 strain, at 50.0 µM, hits give high values
How it was run: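 Yeast strain cln2 rad14, bearing defects in cell cycle control and DNA repair, serves as the test system; values reflect growth inhibition compared with vehicle.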

[4] = NCI Yeast Anticancer Drug Screen. Data for the bub3 strain (AID 167); settings: S. cerevisiae bub3 mutant strain, at 50.0 µM, hits give high values
How it was run: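 Readout: yeast growth inhibition, expressed relative to vehicle-only wells. The test organism is a mutant strain from a panel with lesions in DNA repair or checkpoint genes.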

[5] = NCI Yeast Anticancer Drug Screen. Data for the mlh1 rad18 strain (AID 175); settings: S. cerevisiae mlh1 rad18 strain growth inhibition; at 50.0 µM; hits give high values
How it was run: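 Steps: expose repair-defective yeast to compound; measure growth; express inhibition against vehicle-treated controls.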

[6] = NCI Yeast Anticancer Drug Screen. Data for the sgs1 mgt1 strain (AID 161);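 note: 0% = growth of cultures given vehicle only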; settings: S. cerevisiae sgs1 mgt1 strain, at 50.0 µM, hits give high values
How it was run: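 Percent growth inhibition was derived by comparing compound-exposed mutant yeast with vehicle-exposed cultures. The strain carries alterations in DNA damage repair.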

Measured: growth inhibition

CCOC(=O)C(=O)C=P(c1ccccc1)(c1ccccc1)c1ccccc1
inactive: [1] -29.5% | [2] -22.4% | [3] -8.9% | [4] -40.9% | [5] -24.2%

O=C(O)C(c1ccccc1)C(O)c1ccccc1 (centres undefined)
inactive: [1] 5.35% | [2] -21.4% | [3] -26.1% | [4] -30.4% | [5] -7.45%

O=[N+]([O-])c1ccc(CO)cc1
inactive: [1] 0.15% | [2] 0.35% | [3] 6.75% | [4] 22.1% | [5] 4.1%

CC(=O)Nc1ccc(NC(C)=O)c2c1C(=O)c1ccccc1C2=O
inactive: [1] 5.55% | [2] -24.1% | [6] -10.3% | [4] -19.3% | [5] 23.9%

COc1cc(/C=N\Nc2ccccc2)ccc1OC(=O)c1ccccc1
inactive: [1] 25.1% | [2] 8.95% | [6] 41.4% | [5] 17.6%

Cc1cc(C)c(N)c(S(=O)(=O)O)c1
inactive: [1] -0.7% | [2] -6.45% | [3] -63% | [4] 11.2% | [5] -13.7%

CCC/C=C(\C)C(C)(C#N)C(=O)OCC (centres undefined)
inactive: [1] 3.1% | [2] -8.45% | [3] -1.35% | [4] -17.7% | [5] -29.9%

Cc1cc(Cc2cc(C)c(N)cc2N)c(N)cc1N
inactive: [1] -1.6% | [2] -49.4% | [3] 15.2% | [4] -2.25%

NC(=O)NC(=O)c1ccc(Cl)cc1
inactive: [1] 14.8% | [2] -7.05% | [6] 19.2% | [4] -1.05% | [5] 11.3%

C[N+](C)=c1ccc2nc3c(cc(Nc4ccccc4)c4ccccc43)oc-2c1
inactive: [1] 20.1% | [2] 49.6% | [3] 29.6% | [4] 38% | [5] 39.2%

C=CC(O)CCC (centres undefined)
inactive: [1] -8.4% | [2] -41% | [5] -2.7%

Cc1cc(C)cc(NCCC#N)c1
inactive: [1] 15.5% | [2] -32.5% | [3] -1.75% | [4] 11.8% | [5] -17.4%

N#CC(=Nc1cccc(F)c1)C1=C(O)c2ccccc2C1=O
inactive: [1] 11.6% | [2] -2.6% | [6] 22.4% | [4] 20.5% | [5] 18.8%

c1csc(-c2cc(-c3cc(-c4cccs4)[nH]n3)n[nH]2)c1
inactive: [1] 9.4% | [2] -11.2% | [3] -2.7% | [5] 2.6%

O=C(CCNNC(=O)c1ccncc1)NCc1ccccc1
inactive: [1] 8.25% | [2] 11.6% | [3] -46% | [5] 7.3%

CC1(C)Nc2cccc3c(N=Nc4ccc(N=Nc5ccccc5)c5ccccc45)ccc(c23)N1
inactive: [1] -50.5% | [2] -38.1% | [3] -2.2% | [4] -5.2% | [5] -74.6%

COc1cc2c(cc1O)CC[C@@H]1C2CC[C@@]2(C)C1CC[C@@H]2O (some centres undefined)
inactive: [1] -11.6% | [2] -13.4% | [6] -15.2% | [4] -13.8% | [5] 18.3%

O=[N+]([O-])c1ccccc1N=Nc1ccc(O)cc1O
inactive: [1] 35.4% | [2] 21.1% | [4] 10.7% | [5] 39.2%

CCOC(=O)C/C(C)=N\O
inactive: [1] 4.05% | [2] -11.3% | [3] 8.45% | [4] 9.15% | [5] 2.4%

O=C(/C(=N/O)c1ccccc1)c1ccccc1
inactive: [1] 7.4% | [2] -21.6% | [3] -25.5% | [4] 4.85% | [5] 12.2%

O=[N+]([O-])c1ccc(N=Nc2ccccc2)cc1
inactive: [1] 11.4% | [2] 12.2% | [6] -1.1% | [4] -5.2% | [5] 14.8%

COC(=O)c1cc(-c2ccc(Cl)c(Cl)c2)[nH]c(=O)c1C#N
inactive: [1] -16.9% | [2] -18.9% | [3] 21.7% | [4] -21.9% | [5] 18.6%

Cc1c(O)cnc2nn(-c3ccccc3)c(=N)n12
inactive: [1] 19.5% | [2] 11.4% | [3] 15.9% | [4] 15% | [5] 12.9%

CCOc1ccc(/C=C/C(=O)c2ccccc2)cc1
inactive: [1] -9.9% | [2] -15.9% | [3] -20.1% | [4] 22.4% | [5] -19.6%

COS(=O)(=O)c1ccc(Br)cc1
inactive: [1] -6% | [2] -23.4% | [3] -60.8% | [4] 0.6% | [5] -26.2%

O=C(O)c1ccccc1NCc1ccco1
inactive: [1] -14.7% | [6] 14% | [4] -19.6% | [5] -5.7%

CCNc1nc2c(cnn2C)c(=O)[nH]1
inactive: [1] -16.6% | [6] 4.4% | [3] -34.1% | [4] 28.1% | [5] 29.4%

O=C(O)c1ccnc(Br)c1
inactive: [1] -3.05% | [6] -31.1% | [3] 11.7% | [4] -27.3%

CC(=O)c1ccc(C)c(N)c1
inactive: [1] -4.15% | [6] 6.25% | [3] -0.6% | [4] -2.15%

CCOC(=O)c1cc(/C=C/c2cccc(Cl)c2)on1
inactive: [1] 57.2% | [6] 25.9% | [3] 26.1% | [5] 47.4%

NC(C(=O)O)C(O)c1ccco1 (centres undefined)
inactive: [1] 6.6% | [6] 3.95% | [3] 13.8% | [4] 3.75% | [5] 6.75%

CC1NC(=O)NC1CCCCCC(=O)O (centres undefined)
inactive: [1] 8.3% | [3] 12.5% | [4] 4.6% | [5] 17.3%

CCOC(=O)C(C#N)Cc1ccccc1 (centres undefined)
inactive: [1] -0.85% | [6] -3.85% | [3] -14.2% | [4] -1.6% | [5] -3.35%

CC(=O)Cc1cc(-c2cc(CC(C)=O)[nH]n2)n[nH]1
inactive: [1] -45.1% | [6] -24.1% | [3] -25.5% | [4] -5.45% | [5] -5%

COc1cc(C2c3cc4c(cc3C3OC(=O)C2C3CO)OCO4)cc(OC)c1OC (centres undefined)
inactive: [1] -7.4% | [6] -14.5% | [3] 6.25% | [4] -19.5%

CC1CC(O)C2C3(C)CCCC2(COC3=O)C12CCC1(CCOC1=O)O2 (centres undefined)
inactive: [1] 4.4% | [6] 18.3% | [3] 25.9% | [4] 8.35% | [5] 13.6%

COc1cc2nc3cc([N+](=O)[O-])ccc3c(Cl)c2cc1OC
inactive: [1] -14.8% | [6] -19.7% | [3] 4.3% | [4] -14.2% | [5] 7.6%

O=C(Cc1nc2ccc([N+](=O)[O-])cc2nc1CC(=O)c1ccccc1)c1ccccc1
inactive: [1] -2.4% | [6] -10.5% | [3] 2.75% | [4] 13.2% | [5] -1.1%

COc1ccccc1N=Nc1c(O)ccc2cc(S(=O)(=O)O)ccc12
inactive: [1] -14.7% | [6] 6.75% | [3] 9.95% | [4] -2.75% | [5] -13.2%

CCOC(=O)c1cc2cccc(OC)c2oc1=O
inactive: [1] 6.15% | [3] -4.75% | [4] 12.8%

CC1CCC(C(=O)O)N1 (centres undefined)
inactive: [1] 29.6% | [6] 1.7% | [3] 4.45% | [4] -3.2% | [5] 6.65%

Cc1cccc(CO)c1
inactive: [1] 14.3% | [6] -25.1% | [3] -57% | [4] -18.4%

Nc1ccc(N=Nc2ccc(O)cc2)c(N)n1
inactive: [1] -15.7% | [6] -16.7% | [3] 2.85% | [4] 22.7% | [5] -4.7%

CC(C(=O)O)(C1CCCCC1)C1(O)CCCCC1 (centres undefined)
inactive: [1] 29.8% | [6] 39.9% | [3] 59.5% | [4] 62.5% | [5] 29.5%

COCCCNC(=O)c1nnn2c1nc(N)c1cc(Cl)ccc12
inactive: [2] 2.75% | [6] 25.6% | [3] 3.2% | [4] 23.6% | [5] 10.6%

COC(=O)c1cccnc1
inactive: [1] 6.65% | [6] -0.35% | [3] 7.2% | [4] -23.8% | [5] -1.2%

CC1(C)/C(=C\CO)C2CCC1C2 (centres undefined)
inactive: [1] 12.7% | [6] 1.95% | [3] -4.95% | [4] -2.65% | [5] 3.7%

NC(=S)CN1CCOCC1
inactive: [1] -2.6% | [6] -5.9% | [3] 1.6% | [4] 1.3% | [5] 2.15%

O=C(O)COCC(=O)O
inactive: [1] 34.1% | [6] -11.4% | [3] -53.2%

Cc1cc2ccccc2c(O)c1C#N
inactive: [1] 32.5% | [6] 6.3% | [3] -4.3% | [5] 48.9%

O=S(=O)(O)c1ccc(O)c2ccccc12
inactive: [1] -12.6% | [6] 0% | [3] -30.1%

CC(=O)c1cc2c(cc1F)C(C)(C)CCC2(C)C
inactive: [1] -23.2% | [6] -19.1% | [3] -32.5% | [4] -20.1% | [5] -18.6%

— PubChem BioAssay (NCI)
